Reference: PubChem BioAssay (NCATS)
Inconclusive results are not listed. The source made the active and inactive calls. Calls follow the shape of the dose curve; as a rule, active = well fitted cell-killing curve with a large enough effect; inconclusive = small, poorly fitted or top-dose-only effect, or effect the other way; inactive = flat fitted curve, though single readings scatter.

System: Tov112D
Test: Primary qHTS to identify gynecologic anti-cancer compounds using libraries of approved drugs and bioactive compounds (AID 1345084); also: nearly all actives have a fitted effect of over 55% in size
Settings: Gynecologic cancer cell panel viability, ATPlite luminescence, 48 h; series mostly up to 57.5 µM; activity change, negative = cytotoxicity: at the top concentration
Summary of the method: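 In this quantitative HTS, cell killing is estimated from loss of ATP-dependent luciferase light. Cells see five compound concentrations over a 48 h exposure.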
% is scaled to controls: 0 for no effect and ±100 for the full control effect; potency is read from the fitted curve at half-maximal effect.

Row | Compound | activity change, negative = cytotoxicity | Potency
1 | O=C(Nc1ccccc1Cl)c1cnc2ccc(C3CCNCC3)cn12 | -17.6% (inactive) | –
2 | Cc1nc(C#Cc2ccnc(Cl)c2)c(C)n1-c1ccc(F)cc1 | -14.3% (inactive) | –
3 | CC#CC(=O)Nc1ccc2ncnc(Nc3cccc(Br)c3)c2c1 | – | 12.6 µM (active)
4 | CC(=O)CC(=O)Nc1ccc(Cl)c(C(F)(F)F)c1 | -3% (inactive) | –
5 | O=C(Nc1nnc(-c2ccc3c(c2)OCCO3)o1)C1CCCCC1 | -2.8% (inactive) | –
6 | CC(=O)OC1C(OC(=O)c2ccccc2)C2C(=C(C)CCC2(C)C)C23CCC(C)(C2)C(=O)CC13 (stereo not given) | -24.8% [at 25.3 µM] (inactive) | –
7 | COc1ccc2cc3c(NC(=O)c4ccco4)nn(C)c3nc2c1 | -26.3% (inactive) | –
8 | Cc1nc(Nc2cnn(C3CCNCC3)c2)nc2c1N(C)C(=O)c1cc3ccccc3cc1N2C | -27.3% (inactive) | –
9 | CCCn1ncc(CN2CCCC(C(=O)c3cccc(OC(C)C)c3)C2)c1C (stereo not given) | -13.1% (inactive) | –
10 | COc1cc(F)c(C(C)C)cc1-c1ccc(C(F)(F)F)cc1CN1C(=O)OC(c2cc(C(F)(F)F)cc(C(F)(F)F)c2)C1C (stereo not given) | 8.3% (inactive) | –
11 | Nc1ncnc2c1nc(Cl)n2C1OC2COP(=O)(O)OC2C1O (stereo not given) | – | 5.01 µM (active)
12 | Fc1ccc(-c2nc(-c3c(F)cccc3F)[nH]c2-c2ccncc2)cc1 | 13.4% (inactive) | –
13 | Cc1[nH]c2ccc(F)cc2c1-c1nc2c3cccnc3c3ncccc3c2[nH]1 | – | 3.98 µM (active)
14 | CC(=O)O[C@@H]1CC[C@@]2(C)[C@H](CC[C@@H]3[C@@H]2C[C@H](OC(C)=O)[C@]2(C)[C@@H](C(C)=O)CC[C@@H]32)C1 | -13.8% (inactive) | –
15 | O=C(Nc1cccnc1)c1cc(-c2ccnc(F)c2)ccc1OCc1ccccc1 | -1% (inactive) | –
16 | OC1(CN2CCC(COc3noc4cccc(O[C@@H]5CCOC5)c34)CC2)CCOCC1 | -0.84% (inactive) | –
17 | C=C1CCC2C(C)(C)CCCC2(C)C1CC/C(C)=C\CO (stereo not given) | -0.934% (inactive) | –
18 | N#CC(CCCN1CCN(/N=C/c2cccnc2)CC1)(c1ccccc1)c1ccccc1 | 0.245% (inactive) | –
19 | CCOc1nc(NC(=O)Cc2cc(OC)ccc2OC)cc(N)c1C#N | 14.4% (inactive) | –
20 | O=C(CNC(=O)c1cccc(C(F)(F)F)c1)N[C@@H]1CCN(Cc2ccc(Cl)cc2)C1 | -1.18% (inactive) | –

Row | Compound | activity change, negative = cytotoxicity | Potency
21 | Cc1cnc(-c2ccccc2C(C)C)nc1NCc1ccc(-n2ccnn2)cc1 | -2.67% (inactive) | –
22 | CN(C)Cc1ccc(-c2cnn3c(-c4cccc(NC(=O)c5cccc(C(F)(F)F)c5)c4)ccnc23)cc1 | 18.3% (inactive) | –
23 | O=C(Nc1ccc(Cl)cc1)C1CCCN(C(=O)c2cccc(-c3ccco3)c2)C1 (stereo not given) | -12.9% (inactive) | –
24 | COC(=O)CC1OC(C)C2=C(O)c3c(O)cccc3C(=O)C23OC13 (stereo not given) | – | 6.31 µM (active)
25 | CC(=O)O[C@@H]1C[C@@]2(C)C(CC[C@]3(C)C2CC=C2C4CC(C)(C)CC[C@]4(C(=O)O)CC[C@]23C)C(C)(C)[C@H]1O (stereo not given in full) | 9.47% [at 25.3 µM] (inactive) | –
26 | O=C(Nc1ccccc1)c1ccc(Nc2nnc(-c3ccc(O)cc3)c3ccccc23)cc1 | -2.27% (inactive) | –
27 | C=C1C(=O)O[C@@H]2C[C@H](C)C3=CC(=O)[C@H](O)[C@@]3(C)C[C@H]12 | 20.5% (inactive) | –
28 | N#Cc1ccc(-c2ccc(S(=O)(=O)Nc3cccc(N)n3)cc2)cc1 | -21.5% (inactive) | –
29 | COc1cc(C#N)ccc1S(=O)(=O)Nc1ccc2c(c1)cc(C)c(=O)n2C | -1.38% (inactive) | –
30 | C/C(=C/C=C\C=C\Cc1cnco1)[C@@H](O)C(C)(C)C(N)=O | 22.2% (inactive) | –
31 | CC(C)(C)Oc1ccc(OCC2Cc3ccccc3CN2C(=O)c2cccc3ccccc23)cc1 (stereo not given) | -20.8% (inactive) | –
32 | O=c1cc(N2CCOCC2)nc2c3ccccc3ccn12 | -13% (inactive) | –
33 | CC1(C)CC[C@]2(C(=O)O)CC[C@]3(C)C(=CCC4[C@@]5(C)C[C@@H](O)[C@H](O)[C@@](C)(CO)C5CC[C@]43C)[C@@H]2[C@@H]1O (stereo not given in full) | -24.2% [at 25.3 µM] (inactive) | –
34 | Cc1ccnn1-c1ccc(C(=O)N2CCN(S(=O)(=O)c3ccc(Cl)c(C(F)(F)F)c3)CC2)cc1 | -13.4% (inactive) | –
35 | CCCCNc1ncc(-c2ccc(CN3CCOCC3)cn2)c(NC2CCC(O)CC2)n1 (stereo not given) | -4.54% [at 25.3 µM] (inactive) | –
36 | CC(C)(N)c1ncc(-c2ccc(OC(F)(F)F)cc2)[nH]1 | -7.86% (inactive) | –
37 | CC(C)(O)c1ccc2c(c1)ncn2-c1cccc(-c2ccccc2C#N)c1 | -0.381% (inactive) | –
38 | COc1ccc2c(c1)C(C(=O)N(Cc1ccc(N(C)C)cc1)c1ccc(C(C)C)cc1)CCC2 (stereo not given) | 9.1% (inactive) | –
39 | C[C@@H]1CC[C@@]23CC[C@]4(C)[C@@](C=CC5[C@@]6(C)CC[C@H](O)C(C)(C)C6CC[C@]54C)(OC2=O)C3[C@H]1C (stereo not given in full) | -1.37% [at 25.3 µM] (inactive) | –
40 | O=C(NNc1nc2cc(F)ccc2n2cccc12)c1cnccn1 | – | 6.31 µM (active)
